The text below walks through data of PubChem BioAssay (Tox21).

Inconclusive results are not listed. Values without a mark were called inactive. Activity calls are given as the source filed them. Unless noted, calls come from the whole dose curve; as a rule, active = well fitted curve in the direction sought with a large enough effect in the repeat runs; inconclusive = weak or mixed curves; inactive = no such curve, though single readings can be large; an effect the other way counts as inactive or inconclusive.

A short description of experiment [1]: qHTS assay to identify small molecule antagonists of the vitamin D receptor (VDR) signaling pathway - cell viability counter screen (AID 743225). Note: % is set by controls: 0 for no effect and ±100 for the full control effect; nearly all actives have a fitted effect of over 50% in size. In a few lines:
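VDR-bla HEK 293T cells, 4 h pre-incubation at 37C, then compound plus 1-alpha,25-dihydroxyvitamin D3 (3 nM final) for 16 h. After the beta-lactamase FRET read, CellTiter-Glo was added to the same wells; luminescence after 30 min at room temperature.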
Background: Quantitative high-throughput screening tests each substance at several concentrations.

The nature of experiment [2]: qHTS assay to identify small molecule agonists of the NFkB signaling pathway - cell viability counter screen (AID 1159515; calls by dose curve; note: series mostly up to about 61 µM; % is set by controls: 0 for no effect and ±100 for the full control effect; nearly all actives have a fitted effect of over 55% in size). In outline: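 Parallel cytotoxicity counter screen in ME-180 cells carrying an NFkB-response-element beta-lactamase reporter, 2,000 cells/well. Compound exposure lasted 5 hr at 37 C, 5% CO2. Cell viability was quantified by CellTiter-Glo luminescence.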

The nature of experiment [3]: qHTS assay to identify small molecule agonists of the endoplasmic reticulum stress response signaling pathway (AID 1159516; active = well fitted activation curve with a large enough effect in the signal ratio in the repeat runs, not every such curve was filed as active; the % refers to the signal ratio; note: % is set by controls: 0 for no effect and ±100 for the full control effect). In a few lines:
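Using a HeLa line with an ESRE-driven beta-lactamase gene, agonist activity was measured by FRET substrate fluorescence (460 and 530 nm emission) after cells were treated with compounds for 5 hr at 37 C and 5% CO2.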

Experiment [4] in a line: qHTS assay to identify small molecule agonists of the endoplasmic reticulum stress response signaling pathway - cell viability counter screen (AID 1159517; calls by dose curve;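 note: HeLa cells carrying an ER stress response element beta-lactamase reporter; series mostly up to about 61 µM; % is set by controls: 0 for no effect and ±100 for the full control effect; nearly all actives have a fitted effect of over 50% in size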). In outline: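 In parallel with the ESRE reporter read, cytotoxicity was scored by CellTiter-Glo luminescence (30 min, room temperature) on HeLa ESRE-bla cells dosed for 5 hr.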
Experiment [5] is described as follows: qHTS assay to identify small molecule antagonists of the retinoid-related orphan receptor gamma (ROR-gamma) signaling pathway - cell viability counter screen (AID 1159520). Note: % is set by controls: 0 for no effect and ±100 for the full control effect; nearly all actives have a fitted effect of over 50% in size. In outline: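 Tet-on ROR gamma CHO cells were given compounds for 2 hr, then doxycycline hyclate at 1 uM final, and incubated 16 hr at 37 C. Viability was measured as ATP content by CellTiter-Glo luminescence.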

The target in experiment [6] is Nuclear receptor ROR-gamma (Homo sapiens) (UniProt P51449). The experiment is described as follows: qHTS assay to identify small molecule antagonists of the retinoid-related orphan receptor gamma (ROR-gamma) signaling pathway (AID 1159521; note: nearly all actives have a fitted effect of over 50% in size; note: potency is the fitted concentration of half-maximal effect). In a few lines: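 Tet-on RORγ CHO cells carrying a ROR response element–luciferase reporter were pretreated with compounds for 2 h, then induced with 1 uM (final) doxycycline hyclate for 16 h at 37 C. Antagonism was read as decreased ONE-Glo luminescence.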

Experiment [7] can be described thus: qHTS assay to identify small molecule agonists of the AP-1 signaling pathway - cell viability counter screen (AID 1159525; calls by dose curve; note: nearly all actives have a fitted effect of over 55% in size). In a few lines:
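Same-well cytotoxicity counter screen of the Tox21 10K library in ME-180 cells. The readout is ATP-dependent luminescence after 5 h compound treatment. Data are normalised to DMSO and tetra n-octyl ammonium bromide controls.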

Experiment [8] in a line: qHTS assay to identify small molecule agonists of the AP-1 signaling pathway (AID 1159526; calls by dose curve; note: % is set by controls: 0 for no effect and ±100 for the full control effect).
Experiment [9] deals with Retinoic acid receptor RXR-alpha (Homo sapiens) (UniProt P19793). The experiment is described as follows: qHTS assay to identify small molecule agonists of the RXR signaling pathway (AID 1159527; calls by dose curve; note: % is set by controls: 0 for no effect and ±100 for the full control effect; nearly all actives have a fitted effect of over 35% in size). In outline:
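GeneBLAzer RXR-alpha-UAS-bla HEK 293T cells in medium with 2% charcoal-stripped FBS, pre-incubated 5 hr at 37 C, then exposed to compounds 16 hr. Beta-lactamase reporter read by FRET substrate, 2 hr room temperature, 460/530 nm emission.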

Experiment [10] is described as follows: qHTS assay to identify small molecule agonists of the RXR signaling pathway - cell viability counter screen (AID 1159529). In a few lines: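 RXR-alpha-UAS-bla HEK 293T cells in medium with 2% charcoal-stripped FBS were preincubated 5 hr, then exposed to compounds for 16 hr at 37 C. Viability was read as CellTiter-Glo luminescence after 30 min at room temperature.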

A short description of experiment [11]: qHTS assay to identify small molecule antagonists of the retinoid acid receptor (RAR) signaling pathway - cell viability counter screen (AID 1159551). Note: % is set by controls: 0 for no effect and ±100 for the full control effect; nearly all actives have a fitted effect of over 35% in size. In a few lines:
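ATP-based viability, C3RL4 cells, 6 h at 37 C with 1 uM final retinol co-added after compound; luminescence read 30 min post CellTiter-Glo, RT.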

Experiment [12] is described as follows: qHTS assay to identify small molecule antagonists of the retinoic acid receptor (RAR) signaling pathway (AID 1159552). In a few lines:
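RARE-luc C3RL4 cells; cpds + 1 uM (final) retinol, 6 hr, 37 C/5% CO2; luciferase reagent, 30 min RT, luminescence readout. Inhibitors of retinol-driven signal scored.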

Experiment [13] in a line: qHTS assay to identify small molecule antagonists of the estrogen related receptor (ERR) signaling pathway from Tox21 library - cell viability counter screen (AID 1224834). Note: % is set by controls: 0 for no effect and ±100 for the full control effect; nearly all actives have a fitted effect of over 30% in size. In a few lines:
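Compounds in DMSO were pinned onto ERR cells that had been incubated for 6 h, and the plates were held at 37 C for 17.5 h. CellTiter-Fluor reagent was then added and fluorescence was measured after 30 min.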

Experiment [14] is described as follows: qHTS assay to identify small molecule antagonists of the estrogen related receptor (ERR) signaling pathway - cell viability counter screen (AID 1224818).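 Note: series mostly up to about 46 µM; viability measured after 17.5 h of compound exposure; % is set by controls: 0 for no effect and ±100 for the full control effect.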 In a few lines: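 Quantitative high-throughput viability counter screen in ERR cells. Compounds (DMSO) incubated 17.5 h at 37 C; read-out was CellTiter-Fluor fluorescence.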
Experiment [15] in a line: qHTS assay to identify small molecule antagonists of the estrogen related receptor signaling pathway with the pleiotropic PPARgamma coactivator (PGC) cell viability counter screen (AID 1224822; note: series mostly up to about 46 µM; % is set by controls: 0 for no effect and ±100 for the full control effect). In a few lines: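 Cytotoxicity in the PGC/ERR cell line is assessed with CellTiter-Fluor, read as fluorescence intensity 30 min after reagent addition, following 17.5 h compound treatment at 37 C.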

Experiment [16] is described as follows: qHTS assay to identify small molecule agonists of the retinoic acid receptor (RAR) signaling pathway (AID 1159553). Note: % is set by controls: 0 for no effect and ±100 for the full control effect. In outline: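 Quantitative high-throughput format: the Tox21 10K library was tested on C3RL4 RARE-luciferase cells for 6 hr at 37 C and 5% CO2, with luminescence measured after a 30 min room-temperature reagent step.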

Retinoic acid receptor RXR-alpha (Homo sapiens), sequence (P19793 whole entry, looked up): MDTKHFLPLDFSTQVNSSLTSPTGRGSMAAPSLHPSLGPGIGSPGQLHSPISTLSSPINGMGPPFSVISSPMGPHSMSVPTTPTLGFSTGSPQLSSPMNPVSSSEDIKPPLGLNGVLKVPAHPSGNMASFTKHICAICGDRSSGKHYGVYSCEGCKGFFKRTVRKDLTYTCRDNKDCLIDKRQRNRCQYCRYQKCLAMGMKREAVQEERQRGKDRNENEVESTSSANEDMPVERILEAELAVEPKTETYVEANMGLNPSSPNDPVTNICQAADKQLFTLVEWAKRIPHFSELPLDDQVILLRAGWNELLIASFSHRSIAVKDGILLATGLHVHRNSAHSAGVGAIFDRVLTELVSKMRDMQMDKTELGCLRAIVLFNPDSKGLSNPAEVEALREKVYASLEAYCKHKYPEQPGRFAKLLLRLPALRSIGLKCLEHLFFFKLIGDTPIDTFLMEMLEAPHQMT

As to `Cc1ccccc1N=C(N)N=C(N)N`, the result in experiment [1], in experiment [2], in experiment [3], in experiment [4], in experiment [5] and in experiment [7] was inactive. For the same molecule, the call in experiment [8] and in experiment [11] was inactive. Further, the Potency result in experiment [6], in experiment [9], in [10], in experiment [12] and in [13] was “inactive” throughout.

Regarding `CCN(CC#N)c1cccc(C)c1`, the molecule was called inactive in [1], in experiment [2], in experiment [3], in experiment [4], in experiment [5] and in [7]. For the same molecule, the molecule was classed as inactive in experiment [8] and in experiment [11]. Further, the Potency entry in [6], in experiment [9], in experiment [10], in [12] and in [13] was “inactive” each time.

Turning to `C[N+](C)(C)CCCCCCCCCC[N+](C)(C)C`, the call in experiment [1], in experiment [2], in experiment [3], in [4], in experiment [5] and in [7] was inactive. In addition, the call in experiment [8], in [11], in [14] and in experiment [15] was inactive. In addition, the Potency result in [6], in experiment [9], in [10] and in experiment [13] was “inactive” each time.

Turning to `CC(=O)Nc1ccc(OCC(O)CNC(C)C)cc1` (stereo not given), the molecule was called inactive in experiment [1], in experiment [2], in experiment [3], in [4], in experiment [5] and in [7]. Moreover, the molecule was called inactive in [8] and in [11]. In addition, the Potency result in experiment [6], in experiment [9], in experiment [10], in experiment [12] and in experiment [13] was “inactive” throughout.

`Nc1ccn([C@@H]2O[C@H](CO)[C@@H](O)C2(F)F)c(=O)n1`: the molecule was classed as inactive in experiment [1], in experiment [2], in [3], in [4], in experiment [5] and in experiment [7]. In addition, the call in experiment [8] and in [11] was inactive. The Potency in experiment [6] was 237 nM (active). Further, the Potency result in [9], in experiment [10], in experiment [16] and in [13] was “inactive” throughout.

On to `CC1OC1C1CCC2(C)OC2C1` (stereo not given), for which the result in experiment [1], in experiment [2], in experiment [3], in experiment [4], in experiment [5] and in [7] was inactive. Moreover, the call in [8] and in [11] was inactive. Further, the Potency entry in experiment [6], in experiment [9], in experiment [10] and in experiment [12] was “inactive” throughout.

For `CCCCCCC1CCC(=O)O1` (stereo not given), the molecule was called inactive in experiment [2], in [3], in experiment [4], in [5], in experiment [7] and in experiment [8]. In [11], the call was inactive. For the same molecule, the Potency entry in experiment [6], in experiment [9], in experiment [10] and in [12] was “inactive” in each case.

For the molecule `CCN[C@@H]1C[C@H](N)[C@@H](OC2OC(CN)=CCC2N)[C@H](O)[C@H]1O[C@H]1OC[C@](C)(O)[C@H](NC)[C@H]1O` (stereo not given in full), the viability change, negative = cytotoxic in experiment [1] was 2.46% [at 0.628 µM]; in experiment [7], 0.839% [at 0.29 µM]; in [13] it was 5.78% [at 0.349 µM]. Also, the activity, negative = cytotoxic in [2] is 6.29% [at 0.628 µM]. The activation is 0.974% [at 0.628 µM] in experiment [3], -3.82% [at 0.29 µM] in experiment [8] and 6.62% [at 0.29 µM] in experiment [9]. In addition, the activity change, negative = cytotoxicity in [4] was -1.46% [at 0.628 µM]; in experiment [10] it was -0.24% [at 0.29 µM]; in experiment [11] it was 2.69% [at 0.349 µM]. The activity, negative = cytotoxicity in [5] is 3.44% [at 0.349 µM]. In [6], the activity change, negative = inhibition was 45.3% [at 0.35 µM]. Besides, the activity, negative = inhibition in experiment [12] is 11.8% [at 0.349 µM].

Regarding `COC(=O)Nc1ccc(Cl)c(Cl)c1`, the molecule was classed as inactive in [1], in experiment [2], in [3], in experiment [4], in experiment [5] and in experiment [7]. Further, the molecule was classed as inactive in experiment [8] and in [11]. The Potency entry in [6], in experiment [9], in experiment [10], in [12] and in experiment [13] was “inactive” each time.
